The panel holds about 83,000 compounds, 20% with a hit somewhere; the sample as a whole holds those more often.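 Cell lines were cultured in 96-well plates, exposed to a single compound concentration, and assessed for percent growth 48 hours later.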 Calls of active or inactive are those of the source. How the source made its calls: active means growth percent below 10; inactive means the rest.
Assays:
Experiment in all cases: NCI-60 one-dose screen, 48 h (100 = growth as untreated, 0 = no growth, -100 = all killed)
Conditions in all cases: 10 µM unless noted
[1] = system: DU-145 prostate
[2] = system: K-562 leukemia
[3] = system: MALME-3M melanoma
[4] = system: MDA-MB-231 breast
[5] = system: RXF 393 renal
[6] = system: SF-268 CNS
[7] = system: SF-295 CNS
[8] = system: SF-539 CNS
[9] = system: UACC-257 melanoma
[10] = system: HCT-15 colon
[11] = system: HT29 colon
[12] = system: SNB-75 CNS
[13] = system: SNB-19 CNS
[14] = system: U251 CNS
[15] = system: PC-3 prostate
[16] = system: SK-MEL-5 melanoma
[17] = system: UACC-62 melanoma
[18] = system: LOX IMVI melanoma
[19] = system: SK-MEL-28 melanoma

Measured: growth

Cc1ccc(-c2nnc(SCc3ccc(O)c4ncccc34)n2-c2ccccc2)cc1
inactive: [1] 30.2% | [4] 23.6% | [6] 14.8% | [11] 36% | [19] 23%
active: [2] 6.04% | [3] 3.77% | [5] -0.61% | [7] -10.3% | [8] 5.11% | [9] -7.27% | [10] 6.13% | [12] -5.25% | [13] 9.09% | [14] -2.5% | [15] 5.96% | [16] -28.2% | [17] -27.7% | [18] 3.35%

C[C@H](CCC(=O)NCc1ccc(C(=O)Nc2ccccc2N)cc1)[C@H]1CC[C@H]2[C@@H]3[C@@H](O)C[C@@H]4C[C@H](O)CC[C@]4(C)[C@H]3CC[C@]12C
inactive: [1] 84.1% | [2] 30.6% | [3] 45% | [4] 49.2% | [5] 55.3% | [6] 52.6% | [7] 69.1% | [8] 55.6% | [9] 63.7% | [10] 88.3% | [11] 48.1% | [12] 91.5% | [13] 73.1% | [14] 64.3% | [15] 42.4% | [16] 63.3% | [17] 36.7% | [18] 59.6% | [19] 63.6%

NS(=O)(=O)c1ccc(Nc2nc(N/N=C/c3c[nH]c4ccccc34)nc(Nc3ccccc3)n2)cc1
inactive: [1] 43.4% | [2] 23% | [3] 46.1% | [4] 48.8% | [6] 59.2% | [7] 31.5% | [8] 47.6% | [9] 63.1% | [10] 75.5% | [11] 31.6% | [12] 70.8% | [13] 56.7% | [14] 28.1% | [15] 26% | [16] 39.8% | [17] 38.3% | [19] 45.9%
active: [5] -25.2% | [18] -10.6%

CCN1CCN(Cc2cn(-c3ccc(S(N)(=O)=O)cc3)nn2)CC1
inactive: [1] 108% | [2] 104% | [3] 111% | [4] 104% | [5] 116% | [6] 103% | [7] 105% | [8] 99.3% | [9] 107% | [10] 104% | [11] 102% | [12] 95.6% | [13] 105% | [14] 109% | [15] 97.8% | [16] 103% | [17] 98.1% | [18] 102% | [19] 116%

Cn1ccnc1C(=O)/C=C/C=C/c1ccc(C(=O)Nc2ccc(F)cc2)cc1
active: [5] -25.1% | [8] -25.4% | [10] -36.8% | [11] 0.045% | [14] -1.47% | [18] -65.7%
inactive: [1] 18.8% | [2] 12.6% | [3] 19.9% | [4] 12.3% | [6] 22% | [7] 59% | [9] 46.8% | [12] 51.7% | [13] 39.6% | [15] 41.8% | [16] 30.4% | [17] 32.8% | [19] 39.7%

CC1=CC(=O)C2=C(C)CC(OC(=O)CCc3ccccc3)[C@@H]3[C@H](OC(=O)[C@@H]3C)[C@@H]12 (some centres undefined)
inactive: [1] 101% | [2] 84.2% | [3] 113% | [4] 96.8% | [5] 122% | [6] 98.8% | [7] 90.7% | [8] 94.1% | [9] 91.6% | [10] 81.7% | [11] 78.1% | [12] 95.8% | [13] 93.6% | [14] 102% | [15] 76.7% | [16] 82% | [17] 72.7% | [18] 95.9% | [19] 100%

Cc1cc2nc(C(Cl)Cl)nc(-c3cccs3)n2n1
active: [1] -26.5% | [5] -52.9% | [7] -9.21% | [11] -12.9% | [14] -11.1%
inactive: [2] 35.3% | [3] 39.7% | [4] 11.2% | [6] 28.9% | [8] 17.5% | [9] 33.1% | [10] 11.4% | [12] 75.3% | [13] 21% | [15] 11.2% | [16] 83.9% | [17] 45.5% | [18] 74.7% | [19] 14.6%

O=C(Nc1ccc(F)c(F)c1)c1cc(-c2ccc(F)cc2F)ccc1O
active: [3] -13.9% | [4] 4.13% | [5] -28.1% | [7] -23.4% | [9] -9.01% | [10] 2.24% | [12] -0.285% | [15] 8.32% | [16] -79.9% | [17] -18.3% | [18] 2.89%
inactive: [1] 18.5% | [2] 12.2% | [6] 16.3% | [8] 12.5% | [11] 88.6% | [13] 12.5% | [14] 11.4% | [19] 20%

CNC(=O)c1cc(-c2ccc(NS(=O)(=O)c3ccc(C)cc3)cc2)nc2cccnc12
inactive: [1] 113% | [2] 101% | [3] 101% | [4] 95% | [5] 133% | [6] 107% | [7] 108% | [8] 102% | [9] 105% | [10] 105% | [11] 109% | [12] 104% | [13] 99.8% | [14] 101% | [15] 99.7% | [16] 103% | [17] 90.4% | [18] 100% | [19] 119%

O=C(CSc1nnc(-c2ccc3nc(-c4ccccc4)[nH]c3c2)o1)Nc1ccc(C(=O)/C=C/c2ccccc2)cc1
inactive: [1] 107% | [2] 112% | [3] 94.5% | [4] 105% | [5] 114% | [6] 109% | [7] 109% | [8] 96.8% | [9] 103% | [10] 110% | [11] 108% | [12] 113% | [13] 99.9% | [14] 98.2% | [15] 106% | [16] 98.3% | [17] 97.1% | [18] 97.3% | [19] 103%

COc1ccccc1N1CCN(C2=CC(=O)C(C)=C(C)C2=O)CC1
inactive: [1] 105% | [2] 96.9% | [3] 104% | [4] 102% | [5] 97.7% | [6] 101% | [7] 103% | [8] 100% | [9] 96.4% | [10] 100% | [11] 104% | [12] 102% | [13] 104% | [14] 98.1% | [15] 95.9% | [16] 99.4% | [17] 99.5% | [18] 94.8% | [19] 119%

NS(=O)(=O)c1ccc(-n2cc(CN3CCNCC3)nn2)cc1
inactive: [1] 111% | [2] 95.9% | [3] 112% | [4] 105% | [5] 111% | [6] 102% | [7] 106% | [8] 98.7% | [9] 111% | [10] 104% | [11] 109% | [12] 92.1% | [13] 102% | [14] 105% | [15] 102% | [16] 100% | [17] 99% | [18] 107% | [19] 111%

N#Cc1cccc(CN2CCc3ncn(Cc4ccc(Cl)cc4)c(=O)c3C2)c1
inactive: [1] 26.9% | [2] 24.2% | [3] 41.5% | [4] 26.9% | [5] 14.3% | [6] 27.2% | [8] 33.6% | [9] 12.3% | [10] 13.5% | [11] 28.3% | [12] 33.2% | [13] 19.7% | [14] 23.1% | [15] 18.5% | [17] 20.6% | [18] 35.3% | [19] 36.9%
active: [7] 8.57% | [16] 3.19%

O=C(Cn1cc(-c2ccccc2)nn1)Nc1nc(-c2ccc(Cl)cc2)cs1
inactive: [1] 108% | [2] 98% | [3] 90.4% | [4] 104% | [5] 135% | [6] 113% | [7] 77.7% | [8] 108% | [9] 98.9% | [10] 94.4% | [11] 102% | [12] 103% | [13] 94.7% | [14] 105% | [15] 101% | [16] 94.5% | [17] 76.1% | [18] 101% | [19] 108%

O=C1CCCc2nc(Nc3ccc(S(=O)(=O)Nc4ccc([N+](=O)[O-])cc4)cc3)ncc21
inactive: [1] 105% | [2] 92.2% | [3] 107% | [4] 99.6% | [5] 103% | [6] 96.2% | [7] 101% | [8] 92.8% | [9] 102% | [10] 103% | [11] 118% | [12] 92.6% | [13] 96.2% | [14] 103% | [15] 105% | [16] 104% | [17] 90.3% | [18] 97.1% | [19] 106%

COC(=O)/C=C/c1c(C2(C)NC(=O)c3ccccc3N2)c(=O)oc2ccc(Cl)cc12 (centres undefined)
inactive: [1] 102% | [2] 105% | [3] 88.3% | [4] 89.2% | [5] 69.5% | [6] 92.9% | [7] 95.3% | [8] 95.8% | [9] 98% | [10] 91.4% | [11] 96% | [12] 74% | [13] 90.7% | [14] 88% | [15] 89.2% | [16] 91.4% | [17] 75.4% | [18] 97% | [19] 97.6%
